Many of the other results were omitted from the sample, so the strongest signals are more common in it than they were.
Legend:
Assay in all cases: glycan array binding signal (z-score within array); higher = stronger binding
Conditions in all cases: glycan notation: IUPAC condensed, linker removed
[1] = biological target: Fuc(a1-2)Gal(b1-4)GlcNAc(b1-3)[Fuc(a1-3)[Gal(b1-4)]GlcNAc(b1-6)]Gal(b1-4)Glc
In short: (§1)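 Columns mapping to the same glycan were averaged after glycan names were converted to IUPAC-condensed notation. The data come from 3228 arrays in the Consortium for Functional Glycomics database, limited to those with an available protein sequence. Binding is reported as a within-array Z-score averaged across arrays of one protein sequence and across linkers.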

[2] = biological target: Fuc(a1-2)Gal(b1-4)[Fuc(a1-3)]GlcNAc(b1-3)Gal(b1-4)[Fuc(a1-3)]GlcNAc(b1-3)Gal(b1-4)[Fuc(a1-3)]GlcNAc
In short: as §1

[3] = biological target: Fuc(a1-2)[Gal(a1-3)]Gal(b1-3)GlcNAc(b1-6)GalNAc
In short: as §1

[4] = biological target: Fuc(a1-2)[GalNAc(a1-3)]Gal(b1-4)[Fuc(a1-3)]GlcNAc
In short: as §1

[5] = biological target: Fuc(a1-3)[Gal(b1-4)]GlcNAc(b1-6)GalNAc
In short: as §1

[6] = biological target: Fuc(a1-3)[GalNAc(b1-4)]GlcNAc6S
In short: as §1

[7] = biological target: Gal(a1-3)Gal(b1-3)GlcNAc(b1-2)Man(a1-3)[Gal(a1-3)Gal(b1-3)GlcNAc(b1-2)Man(a1-6)]Man(b1-4)GlcNAc(b1-4)GlcNAc
In short: as §1

[8] = biological target: Gal(a1-4)Gal(b1-4)GlcNAc
In short: as §1

[9] = biological target: Gal(b1-3)GalNAc(a1-3)[Fuc(a1-2)]Gal(b1-4)GlcNAc
In short: as §1

[10] = biological target: Gal(b1-3)GlcNAc(b1-2)[Gal(b1-3)GlcNAc(b1-6)]Man(a1-6)[Gal(b1-3)GlcNAc(b1-2)Man(a1-3)]Man(b1-4)GlcNAc(b1-4)GlcNAc
In short: as §1

[11] = biological target: Gal(b1-3)[Fuc(a1-4)]GlcNAc(b1-3)Gal(b1-4)[Fuc(a1-3)]GlcNAc
In short: as §1

[12] = biological target: Gal(b1-4)GlcNAc(b1-2)[Gal(b1-4)GlcNAc(b1-4)]Man(a1-3)[Gal(b1-4)GlcNAc(b1-2)[Gal(b1-4)GlcNAc(b1-6)]Man(a1-6)]Man(b1-4)GlcNAc(b1-4)GlcNAc
In short: as §1

[13] = biological target: Gal(b1-4)GlcNAc(b1-3)Gal(b1-3)GalNAc
In short: as §1

[14] = biological target: Gal(b1-4)GlcNAc(b1-3)Gal(b1-4)GlcNAc(b1-2)Man(a1-3)[Gal(b1-4)GlcNAc(b1-3)Gal(b1-4)GlcNAc(b1-2)Man(a1-6)]Man(b1-4)GlcNAc(b1-4)GlcNAc
In short: as §1

[15] = biological target: Gal(b1-4)GlcNAc(b1-3)Gal(b1-4)GlcNAc(b1-3)Gal(b1-4)GlcNAc(b1-2)Man(a1-3)[Gal(b1-4)GlcNAc(b1-3)Gal(b1-4)GlcNAc(b1-3)Gal(b1-4)GlcNAc(b1-2)Man(a1-6)]Man(b1-4)GlcNAc(b1-4)GlcNAc
In short: as §1

[16] = biological target: Gal(b1-4)GlcNAc(b1-3)Gal(b1-4)GlcNAc(b1-3)GalNAc
In short: as §1

[17] = biological target: Gal(b1-4)GlcNAc(b1-3)Gal(b1-4)GlcNAc(b1-3)[Gal(b1-4)GlcNAc(b1-3)Gal(b1-4)GlcNAc(b1-6)]GalNAc
In short: as §1

[18] = biological target: Gal(b1-4)GlcNAc(b1-3)Gal(b1-4)GlcNAc(b1-6)[Gal(b1-3)]GalNAc
In short: as §1

[19] = biological target: Gal3S(b1-4)Glc
In short: as §1

[20] = biological target: Gal3S(b1-4)[Fuc(a1-3)]Glc6S
In short: as §1

[21] = biological target: GalNAc(b1-4)GlcNAc6S
In short: as §1

[22] = biological target: GalNAc3S(b1-4)GlcNAc3S
In short: as §1

[23] = biological target: GlcA(b1-6)Gal
In short: as §1

[24] = biological target: GlcA3S(b1-3)Gal(b1-4)GlcNAc(b1-3)Gal(b1-4)Glc
In short: as §1

[25] = biological target: GlcNAc(b1-3)Gal(b1-4)Glc
In short: as §1

[26] = biological target: GlcNAc(b1-3)Gal(b1-4)GlcNAc
In short: as §1

[27] = biological target: GlcNAc(b1-3)Gal(b1-4)GlcNAc(b1-2)Man(a1-3)[GlcNAc(b1-3)Gal(b1-4)GlcNAc(b1-2)Man(a1-6)]Man(b1-4)GlcNAc(b1-4)GlcNAc
In short: as §1

[28] = biological target: Kdn(a2-3)Gal(b1-4)[Fuc(a1-3)]GlcNAc
In short: as §1

[29] = biological target: Man(a1-2)Man(a1-3)Man
In short: as §1

[30] = biological target: Man(a1-3)[Man(a1-6)]Man(a1-6)[Man(a1-2)Man(a1-3)]Man(b1-4)GlcNAc(b1-4)GlcNAc
In short: as §1

[31] = biological target: Man(a1-3)[Man(a1-6)]Man(a1-6)[Man(a1-3)]Man(b1-4)GlcNAc(b1-4)GlcNAc
In short: as §1

[32] = biological target: Neu5Ac(a2-3)Gal(b1-4)GlcNAc(b1-2)[Neu5Ac(a2-3)Gal(b1-4)GlcNAc(b1-6)]Man(a1-6)[Neu5Ac(a2-3)Gal(b1-4)GlcNAc(b1-2)Man(a1-3)][GlcNAc(b1-4)]Man(b1-4)GlcNAc(b1-4)GlcNAc
In short: as §1

[33] = biological target: Neu5Ac(a2-3)Gal(b1-4)GlcNAc(b1-3)Gal(b1-4)GlcNAc(b1-2)Man(a1-3)[Neu5Ac(a2-3)Gal(b1-4)GlcNAc(b1-3)Gal(b1-4)GlcNAc(b1-2)Man(a1-6)]Man(b1-4)GlcNAc(b1-4)GlcNAc
In short: as §1

[34] = biological target: Neu5Ac(a2-3)Gal(b1-4)GlcNAc(b1-3)Gal(b1-4)GlcNAc(b1-3)Gal(b1-4)GlcNAc(b1-2)Man(a1-3)[Neu5Ac(a2-3)Gal(b1-4)GlcNAc(b1-3)Gal(b1-4)GlcNAc(b1-3)Gal(b1-4)GlcNAc(b1-2)Man(a1-6)]GalNAc
In short: as §1

[35] = biological target: Neu5Ac(a2-3)Gal(b1-4)GlcNAc(b1-3)Gal(b1-4)GlcNAc(b1-3)GalNAc
In short: as §1

[36] = biological target: Neu5Ac(a2-3)[GalNAc(b1-4)]Gal(b1-4)GlcNAc(b1-3)GalNAc
In short: as §1

[37] = biological target: Neu5Ac(a2-6)Gal(b1-4)GlcNAc(b1-3)Gal(b1-4)GlcNAc(b1-3)Gal(b1-4)GlcNAc(b1-2)Man(a1-3)[Neu5Ac(a2-6)Gal(b1-4)GlcNAc(b1-3)Gal(b1-4)GlcNAc(b1-3)Gal(b1-4)GlcNAc(b1-2)Man(a1-6)]GalNAc
In short: as §1

[38] = biological target: Neu5Ac(a2-6)Gal(b1-4)GlcNAc(b1-3)Gal(b1-4)GlcNAc(b1-3)[Neu5Ac(a2-6)Gal(b1-4)GlcNAc(b1-3)Gal(b1-4)GlcNAc(b1-6)]GalNAc
In short: as §1

[39] = biological target: Neu5Ac(a2-6)Gal(b1-4)GlcNAc(b1-3)Gal(b1-4)[Fuc(a1-3)]GlcNAc(b1-3)Gal(b1-4)[Fuc(a1-3)]GlcNAc
In short: as §1

[40] = biological target: Neu5Ac(a2-6)GalNAc
In short: as §1

B1: mCC1-Hexahis-Precomplexed (Mus musculus), P31809 (protein)
chain: MELASAHLHKGQVPWGGLLLTASLLASWSPATTAEVTIEAVPPQVAEDNNVLLLVHNLPLALGAFAWYKGNTTAIDKEIARFVPNSNMNFTGQAYSGREIIYSNGSLLFQMITMKDMGVYTLDMTDENYRRTQATVRFHVHPILLKPNITSNNSNPVEGDDSVSLTCDSYTDPDNINYLWSRNGESLSEGDRLKLSEGNRTLTLLNVTRNDTGPYVCETRNPVSVNRSDPFSLNIIYGPDTPIISPSDIYLHPGSNLNLSCHAASNPPAQYFWLINEKPHASSQELFIPNITTNNSGTYTCFVNNSVTGLSRTTVKNITVLEPVTQPFLQVTNTTVKELDSVTLTCLSNDIGANIQWLFNSQSLQLTERMTLSQNNSILRIDPIKREDAGEYQCEISNPVSVRRSNSIKLDIIFDPTQGGLSDGHHHHHH
glycan array binding signal (z-score) [1]: -0.163
glycan array binding signal (z-score) [2]: -0.097
glycan array binding signal (z-score) [3]: -0.18
glycan array binding signal (z-score) [4]: 0.277
glycan array binding signal (z-score) [5]: -0.024
glycan array binding signal (z-score) [6]: -0.231
glycan array binding signal (z-score) [7]: -0.189
glycan array binding signal (z-score) [8]: -0.227
glycan array binding signal (z-score) [9]: -0.191
glycan array binding signal (z-score) [10]: -0.273
glycan array binding signal (z-score) [11]: -0.217
glycan array binding signal (z-score) [12]: -0.217
glycan array binding signal (z-score) [13]: -0.158
glycan array binding signal (z-score) [14]: 3.85
glycan array binding signal (z-score) [15]: 4.96
glycan array binding signal (z-score) [16]: 6.28
glycan array binding signal (z-score) [17]: 4.46
glycan array binding signal (z-score) [18]: 5.01
glycan array binding signal (z-score) [19]: -0.25
glycan array binding signal (z-score) [20]: -0.049
glycan array binding signal (z-score) [21]: -0.282
glycan array binding signal (z-score) [22]: -0.065
glycan array binding signal (z-score) [23]: -0.12
glycan array binding signal (z-score) [24]: -0.235
glycan array binding signal (z-score) [25]: -0.227
glycan array binding signal (z-score) [26]: -0.246
glycan array binding signal (z-score) [27]: -0.184
glycan array binding signal (z-score) [28]: -0.169
glycan array binding signal (z-score) [29]: -0.152
glycan array binding signal (z-score) [30]: 4.18
glycan array binding signal (z-score) [31]: -0.197
glycan array binding signal (z-score) [32]: -0.045
glycan array binding signal (z-score) [33]: 7.65
glycan array binding signal (z-score) [34]: 7.6
glycan array binding signal (z-score) [35]: -0.119
glycan array binding signal (z-score) [36]: 3.55
glycan array binding signal (z-score) [37]: 4.99
glycan array binding signal (z-score) [38]: 9.54
glycan array binding signal (z-score) [39]: -0.116
glycan array binding signal (z-score) [40]: -0.234

From the supplement of paper PMC8728848
